# Hits are enriched below; roughly 4% of the tested compounds scored in any of these assays.
# MazF activator = activators of E. coli MazEF toxin-antitoxin RNase, primary screen, biochemical, fluorescence, uHTS. 350,000 tested, 0.32% active. activation, % at 20 µM. Endoribonuclease toxin MazF (Escherichia coli (strain K12)), P0AE70. FAM/BHQ RNA-DNA oligo cleavage fluorescence, 5 h; in the data active means activation above about 50%
# Target sequence (P0AE70 whole entry, looked up): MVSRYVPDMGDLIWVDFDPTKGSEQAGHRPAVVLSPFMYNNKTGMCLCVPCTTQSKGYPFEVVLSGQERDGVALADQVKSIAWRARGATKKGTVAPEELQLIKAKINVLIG
# Mtb betalactam = beta-lactam sensitization of Mtb H37Rv, H37Rv. M. tuberculosis H37Rv growth with meropenem, percent inhibition. inhibition, % at 25 µM. 330,000 tested, 0.27% active. AID 434955, 2010; call rule not given here;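 further: growth measured after seven days incubation then overnight dye step; 0% = bacteria only wells and 100% = bacteria with antibiotic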
# FBA Mtb inh = Mtb FBA enzyme inhibitors, primary screen, biochemical, fluorescence, strain H37Rv. 360,000 tested, 2.3% active. purified M. tuberculosis FBA, fluorescence read-out. inhibition, % at 1 µM;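 further: 0% = vehicle and 100% = reference inhibitor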
# Target sequence (P9WQA3 whole entry, looked up): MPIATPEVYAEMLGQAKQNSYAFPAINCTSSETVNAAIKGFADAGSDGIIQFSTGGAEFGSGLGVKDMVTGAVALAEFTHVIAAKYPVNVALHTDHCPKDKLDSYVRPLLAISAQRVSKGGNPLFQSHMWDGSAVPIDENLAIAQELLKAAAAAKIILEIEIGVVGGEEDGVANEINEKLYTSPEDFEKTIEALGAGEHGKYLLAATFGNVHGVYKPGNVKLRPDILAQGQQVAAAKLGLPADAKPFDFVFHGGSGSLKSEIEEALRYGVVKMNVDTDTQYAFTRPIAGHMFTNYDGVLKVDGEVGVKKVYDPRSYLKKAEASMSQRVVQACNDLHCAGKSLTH
# CCHF vOTU inh = CCHFV vOTU protease inhibitors, primary screen, biochemical, Pep-AMC substrate, fluorescence. Crimean-Congo hemorrhagic fever virus L polyprotein viral ovarian tumor (vOTU) protease …. inhibition, % at 11.5 µM. 370,000 tested, 0.55% active. AID 651958, 2012; in the data active means inhibition above about 30%; further: 0% = vehicle wells with enzyme and 100% = no enzyme wells
# GDH-TPI counter-1 = GDH-TPI coupling enzyme inhibitors, primary screen, artefact control for M. tuberculosis FBA inhibitor project, biochemical, absorbance, full deck; GDH-TPI coupled enzyme counterscreen, NADH absorbance; inhibition, % at 4.8 µM; 360,000 tested, 1.2% active; AID 588335, 2011; in the data active means inhibition above about 30%;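 further: 0% = DMSO wells and 100% = wells lacking the enzyme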
# Mtb FBA inh conf = M. tuberculosis aldolase blockers, biochemical, fluorescence, strain H37Rv, confirmation | purified M. tuberculosis FBA, fluorescence read-out | inhibition, % at 1 µM | shares compounds with FBA Mtb inh | AID 651616, 2012 | 5,600 tested, 78% active;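 further: 0% = vehicle wells and 100% = reference inhibitor wells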
# GDH-TPI counter-2 = GDH-TPI coupling enzyme inhibitors, artefact control for M. tuberculosis FBA inhibitor project, biochemical, fluorescence, high throughput; shares compounds with FBA Mtb inh; GDH-TPI coupled enzyme counterscreen; inhibition, % at 1 µM; 5,600 tested, 81% active; in the data active means inhibition above about 10%
# Numbers without * were called inactive; ? = inconclusive; nt = no result given; + = active, no number. Unless noted, no stated cut-off is given here; in the data, active means inhibition above about 27%; inactive means the rest.
SMILES,MazF activator,Mtb betalactam,FBA Mtb inh,CCHF vOTU inh,GDH-TPI counter-1,Mtb FBA inh conf,GDH-TPI counter-2
COc1ccc2oc(C(=O)OC(C)C(=O)NC3(C#N)CCCCC3)c(C)c2c1 (stereo not given),1.5,-4.2,28.0*,-12.1,-7.3,39.0*,28.6*
CCc1cc(=O)oc2cc(C)cc(OC(C)C(=O)NCCN3CCOCC3)c12 (stereo not given),5.6,-0.4,44.1*,-11.0,0.9,1.7,0.6
COc1ccc(CCNc2oc(Cc3ccccc3)nc2C#N)cc1OC,-2.6,-3.6,-0.7,3.9,-16.6,nt,nt
Cc1csc(SCC(=O)N(C)CC(=O)Nc2ccc(F)cc2)n1,nt,-0.5,27.9*,nt,-5.7,29.5*,13.1*
O=C(CCn1nnc2ccccc21)N1CCN(Cc2ccc3c(c2)OCO3)CC1,nt,nt,nt,4.5,nt,nt,nt
Cc1ccccc1N1CCN(C(=O)COc2cc(=O)n(C)c3ccccc23)CC1,nt,nt,nt,-4.6,nt,nt,nt
COc1ccc(OC)c(/C=N/NC(=O)CC(=O)NC2CCCCC2)c1,4.9,-4.8,104.7*,-122.5,2.2,152.2*,122.3*
Clc1cccc(N/N=C/c2ccc(N3CCOCC3)cc2)c1,15.1,98.6,2.1,13.2,9.4,nt,nt
CCOC(=O)Cc1c(C)nc2c(-c3ccccc3)c[nH]n2c1=O,6.1,90.1,85.5*,-5.9,18.8,175.6*,172.5*
CN1[C@@H](Cc2ccccc2)COc2cc(N3CCCC3)ccc2S1(=O)=O,nt,nt,nt,-1.9,nt,nt,nt
COC(=O)[C@@]12CCCCC3=C1N(CCC3)C(=O)[C@H]2CC(=O)NCc1cccc(C(F)(F)F)c1,nt,nt,nt,3.8,nt,nt,nt
Cc1ccc(C2=CC(c3ccccc3)n3ncnc3N2)cc1 (stereo not given),3.4,66.8,67.5*,-12.5,3.1,87.9*,67.4*
COC(=O)[C@]12C[C@H](CC(=O)NCC3CCCCC3)C(=O)N(Cc3ccc(Cl)cc3Cl)C1=C[C@H](C(C)C)O[C@@H]2C1CC1,nt,nt,nt,25.0,nt,nt,nt
Nc1ncnc2nc(-c3ccccc3)[nH]c12,6.8,nt,68.7*,-18.9,2.6,4.0,-1.6
O=C(NCc1ccncc1)C1Cc2c(-c3ccc4c(c3)OCO4)ccnc2O1 (stereo not given),nt,nt,45.3*,2.7,-3.6,59.0*,44.4*
Cc1ccc(CN2CCN(CC(=O)NCc3ccccc3)CC2)cc1,-0.9,6.5,-1.6,11.9,19.6,nt,nt
COC(=O)[C@]12C[C@H](CC(=O)NCc3ccc(OC)c(OC)c3)C(=O)N(Cc3ccc4c(c3)OCO4)C1=C[C@H](C(C)C)O[C@@H]2C1CC1,nt,nt,nt,12.2,nt,nt,nt
COc1ccc(-c2cn3cccc(C)c3n2)cc1F,1.7,10.3,30.8*,-5.8,-1.6,-4.3,-6.6
COc1cc(C2CC=C(C(=O)O)C(c3ccccc3F)N2S(=O)(=O)c2ccc(C)cc2)cc(OC)c1OC (stereo not given),nt,nt,nt,-2.1,nt,nt,nt
O=C(CN1C(=O)c2ccccc2S1(=O)=O)c1ccc(F)c(F)c1,1.8,-15.8,6.6,-1.4,4.4,nt,nt
O=C(CCNC(=O)c1ccc(Cl)cc1)NC1CCCCCC1,2.9,-11.6,-0.4,0.2,3.5,nt,nt
c1ccc(COc2ccc(-c3cc4nc(NCCOc5ccccc5)ccn4n3)cc2)cc1,nt,nt,11.4,5.5,28.9,nt,nt
CCOC(=O)N1CCN(C(=O)COC(=O)c2oc3ccc(OC)cc3c2C)CC1,2.0,-15.5,47.8*,-25.5,-1.4,+,+
CCN(C(=O)COC(=O)CCCN1C(=O)c2cccc3cccc(c23)C1=O)C1CCS(=O)(=O)C1 (stereo not given),10.0,-1.2,32.8*,-6.9,17.4,+,+
COc1ccc(N/C=C/C(=O)c2ccc(Cl)cc2)cc1,4.4,81.9,0.9,-1.3,1.5,nt,nt
SMILES,MazF activator,Mtb betalactam,FBA Mtb inh,CCHF vOTU inh,GDH-TPI counter-1,Mtb FBA inh conf,GDH-TPI counter-2
Nc1ccc2ccccc2c1,-0.2,nt,28.4*,-2.7,3.5,40.1*,34.4*
Cc1cc(=O)oc2cc(NC(=S)NNC(=O)c3c(Cl)cnn3C)ccc12,2.2,-6.2,82.9*,-70.8,35.4*,43.0*,28.0*
O=C1CC(N2CCCC2)=NC(=O)N1c1ccc(Br)cc1,nt,nt,nt,-2.0,nt,nt,nt
Cc1cccc(NC(=O)Cn2c(O)c(N=NC(N)=S)c3ccccc32)c1,7.9,-7.8,34.7*,11.7,26.2,187.4*,146.0*
O=c1c2cc(N3CCOCC3)ccc2[nH]c(=S)n1CCCN1CCCC1,1.6,?,4.6,-7.3,27.2,nt,nt
O=[N+]([O-])c1ccc(N=Nc2ccc(O)cc2O)cc1,5.4,31.2,-0.3,-3.3,-0.9,nt,nt
COc1ccc(CNCC#CC2=CCCCC2)c(OC)c1,nt,nt,nt,-6.0,nt,nt,nt
CCOC(=O)C(CC)c1cc2n(c(=O)c1C#N)CCC21OCCO1 (stereo not given),nt,nt,69.1*,-32.5,nt,+,+
O=C(NN1C(=O)NC2(CCCCC2)C1=O)c1ccc(-c2ccc(Cl)cc2)o1,5.5,-2.8,34.7*,-15.0,8.4,157.3*,123.6*
CCOc1ccc(-c2nnc(-c3ccc(OC)cc3)o2)cc1,5.0,nt,9.4,0.3,8.6,nt,nt
COc1ccc(C2=NCCc3cc(OC)c(OC)cc32)cc1OC,2.5,4.4,-2.5,10.0,15.9,nt,nt
O=C(O)CNS(=O)(=O)c1ccc2c3c(cccc13)C(=O)N2,-17.3,-0.4,37.2*,-50.6,15.7,+,144.9*
C[C@H](CO)N1C[C@H](C)[C@@H](CN(C)Cc2ccc(C(=O)O)cc2)OCCCC[C@H](C)Oc2ccc(NC(=O)CCC(F)(F)F)cc2C1=O,nt,nt,nt,9.4,nt,nt,nt
COc1cccc(/C=C/C(=O)OCC(=O)NC2CC2)c1,3.8,1.4,27.8*,-15.2,-1.1,-0.8,-3.2
CC1(C)CC(=O)C2=C(C1)c1c(ccc3ccccc13)NC2c1ccc(Br)o1 (stereo not given),21.3,75.0,31.5*,4.8,15.9,173.7*,148.4*
Cc1cn2c(N)c(/C=C3\C=Nc4ccccc43)c(=O)nc2s1,-4.0,-8.1,-10.7,-13.6,-0.5,nt,nt
CCOc1ccc(N(CC(=O)Nc2c(C)n(C)n(-c3ccccc3)c2=O)S(=O)(=O)c2cccc3cccnc23)cc1,nt,nt,nt,10.5,nt,nt,nt
COc1ccc(Cn2c(/C=C/c3ccccc3)nc3ccccc32)cc1,3.1,19.2,48.2*,-29.3,14.8,168.6*,137.9*
COC(=O)c1cc(-c2c(C)oc3cc(OC(C)C)ccc3c2=O)c(C)o1,-4.5,19.0,-0.2,-2.4,10.4,nt,nt
O=c1c2ccccc2[nH]n1[C@@H](Cc1ccccc1)Cn1cc(-c2ccc(-c3ccccc3)cc2)nn1,nt,nt,nt,12.9,nt,nt,nt
O=C(CCCN1C(=O)c2cccc3cccc(c23)C1=O)NCc1cccnc1,4.8,-11.1,34.6*,-10.6,1.9,+,+
Fc1ccc(-n2c(-c3ccco3)n[nH]c2=S)cc1,1.1,5.5,1.3,-4.7,-10.7,nt,nt
CN(C)c1cccc(/C=C2\CC3(OC(=O)c4ccco4)CCCN2C3)c1 (stereo not given),nt,nt,nt,-1.7,nt,nt,nt
Cc1[nH]c2ccccc2c1C(=O)CN1CCN(C/C=C/c2ccccc2)CC1,1.7,33.5,-4.3,19.9,-2.6,nt,nt
CCN(CC)C(=O)CC[C@@H]1CC[C@]2(CCCN(S(=O)(=O)c3ccccc3)C2)O1,nt,nt,nt,7.7,nt,nt,nt
